{
  "source": "PubChem BioAssay",
  "key": {"[1]": {"experiment": "viability loss in pontine glioma line – cell-based, SU-DIPG-XXV, MIPE5.0, CellTiter-Glo, qHTS, dose response (AID 1347065; cut-off not given, nearly all actives have AC50 up to about 26 µM;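 note: cells exposed to compound for 48 hours before ATP readout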)", "settings": "CellTiter-Glo ATP luminescence"}, "[2]": {"experiment": "SU-DIPG-VI glioma cell viability, MIPE4.0 library, CellTiter-Glo luminescence, qHTS (AID 1347066; cut-off not given, nearly all actives have AC50 up to about 30 µM;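 note: cells exposed to compound for 48 hours before readout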)", "settings": "CellTiter-Glo ATP luminescence"}, "[3]": {"experiment": "SU-DIPG-XXV glioma cell viability, MIPE5.0 library, qHTS (AID 1347068; cut-off not given, nearly all actives have IC50 up to about 30 µM)"}, "[4]": {"experiment": "survival rescue of mitochondrial mutant cells in low glucose, primary screen, MELAS cybrids, Rieske KO mouse fibroblasts, CellTiter-Glo (AID 1508586;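 active = mean z-score across replicates of 1.96 or higher in either the MELAS or the Rieske mutant cell line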;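 note: z relative to plate mean and SD of compound and empty wells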)"}, "[5]": {"target": "NAD(+) hydrolase SARM1 (Homo sapiens) (UniProt Q6SZW1)", "sequence (Q6SZW1 whole entry, looked up)": "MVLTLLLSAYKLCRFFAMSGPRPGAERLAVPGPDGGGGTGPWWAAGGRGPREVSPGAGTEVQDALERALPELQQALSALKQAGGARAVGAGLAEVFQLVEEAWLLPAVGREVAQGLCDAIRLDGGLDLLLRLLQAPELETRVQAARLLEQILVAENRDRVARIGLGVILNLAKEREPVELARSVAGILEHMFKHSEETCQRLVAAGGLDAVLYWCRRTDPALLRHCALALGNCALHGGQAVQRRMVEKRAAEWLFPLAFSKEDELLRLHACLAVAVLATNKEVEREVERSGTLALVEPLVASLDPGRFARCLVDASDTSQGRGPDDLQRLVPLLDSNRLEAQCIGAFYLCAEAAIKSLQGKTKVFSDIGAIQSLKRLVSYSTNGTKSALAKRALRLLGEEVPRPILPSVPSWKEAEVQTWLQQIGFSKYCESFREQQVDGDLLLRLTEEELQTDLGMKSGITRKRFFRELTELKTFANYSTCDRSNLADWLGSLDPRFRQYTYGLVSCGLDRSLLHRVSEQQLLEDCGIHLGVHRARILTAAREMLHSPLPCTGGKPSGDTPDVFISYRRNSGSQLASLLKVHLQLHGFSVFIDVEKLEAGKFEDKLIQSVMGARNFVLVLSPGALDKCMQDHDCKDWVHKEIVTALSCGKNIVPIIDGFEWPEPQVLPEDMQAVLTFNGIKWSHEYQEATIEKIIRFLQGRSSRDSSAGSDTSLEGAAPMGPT", "experiment": "SARM1 TIR NADase inhibitors, cell lysate, NAD-Glo luminescence (AID 1508614;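 active = compound whose remaining NAD level is above about 45 nM, limit read from the data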)", "settings": "SAM-TIR HEK293T lysate NADase, at 1 µM, stronger effect = higher value"}, "[6]": {"experiment": "viability rescue of complex I mutant cybrids, primary screen, cell-based, galactose medium, ATP luminescence (AID 1645843;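 active = z-score of at least 1.8 in each of two replicates, scored against plate mean and spread of sample wells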;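 note: positive z means more ATP and so rescue of galactose-driven cybrid death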)", "settings": "complex I mutant cybrid cells, 72 h, stronger effect = higher value"}, "[7]": {"experiment": "modifiers of HSF1 nuclear foci, imaging, Selleck Cancer Library (AID 1347162; in the data active = plate-normalised HSF1 focus index below about 0.46)", "settings": "human cells, at 10 µM; SSMD: measured here: HSF1 foci SSMD mean; cell count: measured here: cell number; plate-normalised HSF1 focus index: stronger effect = lower value"}, "[8]": {"experiment": "ovarian cancer cell viability with rucaparib, profiling panel, oncology-focused library, rucaparib conditional (AID 1508598)", "settings": "patient-derived ovarian cancer cells, CellTiter-Glo viability, 144 h, stronger effect = lower value"}, "[9]": {"experiment": "sensitizers of A549 cells to miR-34 induction, primary screen, imaging, A549 dox-inducible miR-34, nuclei and caspase counts (AID 1347080;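 active = compounds whose cell count with miR-34 switched on is under 0.7 times the count with it off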)", "settings": "A549 miR-34 inducible, Hoechst nuclei count, 48 h"}, "[10]": {"target": "Mitogen-activated protein kinase 7 (Homo sapiens) (UniProt Q13164)", "sequence (Q13164 whole entry, looked up, the tested form may be a part)": "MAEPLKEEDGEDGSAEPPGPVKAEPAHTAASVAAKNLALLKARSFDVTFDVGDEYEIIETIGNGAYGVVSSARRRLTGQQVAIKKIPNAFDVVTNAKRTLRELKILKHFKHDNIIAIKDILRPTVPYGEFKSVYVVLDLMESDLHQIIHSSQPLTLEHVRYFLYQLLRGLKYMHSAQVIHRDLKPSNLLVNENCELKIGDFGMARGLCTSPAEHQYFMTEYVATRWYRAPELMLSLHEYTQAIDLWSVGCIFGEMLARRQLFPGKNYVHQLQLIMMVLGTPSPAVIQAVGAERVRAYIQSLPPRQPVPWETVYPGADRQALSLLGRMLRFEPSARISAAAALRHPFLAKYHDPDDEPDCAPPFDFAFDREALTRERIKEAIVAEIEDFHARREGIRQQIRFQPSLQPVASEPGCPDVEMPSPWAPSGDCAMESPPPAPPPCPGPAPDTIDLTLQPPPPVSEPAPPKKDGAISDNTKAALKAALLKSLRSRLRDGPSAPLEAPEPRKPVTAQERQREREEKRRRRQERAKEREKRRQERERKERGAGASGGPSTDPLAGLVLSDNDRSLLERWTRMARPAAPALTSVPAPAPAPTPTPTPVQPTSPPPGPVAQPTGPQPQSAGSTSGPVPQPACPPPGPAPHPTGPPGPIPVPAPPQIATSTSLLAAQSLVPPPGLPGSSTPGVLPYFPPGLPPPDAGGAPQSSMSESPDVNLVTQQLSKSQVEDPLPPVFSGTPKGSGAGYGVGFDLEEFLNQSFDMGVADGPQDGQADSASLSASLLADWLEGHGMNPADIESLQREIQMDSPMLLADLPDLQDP", "experiment": "ERK5 transactivation activators in reporter cells, primary screen, cell-based, HTS (AID 1508626;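 active = luciferase signal above three times the same-plate solvent-only control wells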;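 note: luciferase driven by Gal4-ERK5 fusion binding five Gal4 sites before minimal TATA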)", "settings": "HeLa Gal4-ERK5 transactivation, 18 h, at 5 µM, stronger effect = higher value"}, "[11]": {"settings": "MELAS cybrid survival, CellTiter-Glo 48 h, stronger effect = higher value"}, "[12]": {"settings": "Rieske KO mouse fibroblast survival, CellTiter-Glo 72 h"}},
  "note": "Where “and” joins values, the source holds several entries; their conditions need not be identical. Equal values may be shown once. Records with an inconclusive call do not appear. A structure can be active in one record and inactive in another. Calls of active or inactive are those of the source.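 Rule for the calls, unless noted: active = normalized viability below 100% at a tested concentration; inactive = the rest.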",
  "data": [
    {"smiles": "O=C(NCCO[N+](=O)[O-])c1cccnc1", "values": [
      {"measurement": "outcome", "setting": "[1]", "result": "inactive"},
      {"measurement": "outcome", "setting": "[2]", "result": "inactive"},
      {"measurement": "outcome", "setting": "[3]", "result": "inactive"},
      {"measurement": "z-score", "setting": "[4]; [11]", "result": "-0.335 (inactive) and 0.466 (inactive) and -0.214 (inactive)"},
      {"measurement": "z-score", "setting": "[4]; [12]", "result": "-0.979 and 0.348 and 0.117"},
      {"measurement": "remaining NAD", "setting": "[5]", "result": "10 nM (inactive)"},
      {"measurement": "z-score", "setting": "[6]", "result": "0.795 (inactive) and 0.02 (inactive) and 0.605 (inactive)"}
    ]},
    {"smiles": "Cc1ccc(NC(=O)c2ccc(CN3CCN(C)CC3)cc2)cc1Nc1nccc(-c2cccnc2)n1", "values": [
      {"measurement": "AC50", "setting": "[1]", "result": "23.5 µM (active)"},
      {"measurement": "outcome", "setting": "[2]", "result": "inactive"},
      {"measurement": "SSMD", "setting": "[7]", "result": 2.47},
      {"measurement": "cell count", "setting": "[7]", "result": 6720},
      {"measurement": "plate-normalised HSF1 focus index", "setting": "[7]", "result": "1.13 (inactive)"},
      {"measurement": "viability", "setting": "[8]; at 0.000305 µM, OCI-C5x cells, with rucaparib 10 µM, 100% = cells with rucaparib alone", "result": "112% (inactive) and 107% (inactive)"},
      {"measurement": "viability", "setting": "[8]; at 0.000305 µM, OCI-C5x cells, without rucaparib", "result": "107% (inactive) and 98.4% (active)"},
      {"measurement": "viability", "setting": "[8]; at 0.000305 µM, OCI-P5x cells, with rucaparib 20 µM, 100% = cells with rucaparib alone", "result": "97.9% (active) and 85.2% (active)"},
      {"measurement": "viability", "setting": "[8]; at 0.000305 µM, OCI-P5x cells, without rucaparib", "result": "98.1% (active) and 85.5% (active)"},
      {"measurement": "viability", "setting": "[8]; at 0.00122 µM, OCI-C5x cells, with rucaparib 10 µM, 100% = cells with rucaparib alone", "result": "109% (inactive) and 103% (inactive)"},
      {"measurement": "viability", "setting": "[8]; at 0.00122 µM, OCI-C5x cells, without rucaparib", "result": "106% (inactive) and 98.3% (active)"},
      {"measurement": "viability", "setting": "[8]; at 0.00122 µM, OCI-P5x cells, with rucaparib 20 µM, 100% = cells with rucaparib alone", "result": "95.4% (active) and 92.7% (active)"},
      {"measurement": "viability", "setting": "[8]; at 0.00122 µM, OCI-P5x cells, without rucaparib", "result": "96.8% (active) and 89.4% (active)"},
      {"measurement": "viability", "setting": "[8]; at 0.00488 µM, OCI-C5x cells, with rucaparib 10 µM, 100% = cells with rucaparib alone", "result": "113% (inactive) and 114% (inactive)"},
      {"measurement": "viability", "setting": "[8]; at 0.00488 µM, OCI-C5x cells, without rucaparib", "result": "108% (inactive) and 102% (inactive)"},
      {"measurement": "viability", "setting": "[8]; at 0.00488 µM, OCI-P5x cells, with rucaparib 20 µM, 100% = cells with rucaparib alone", "result": "92.2% (active) and 93.1% (active)"},
      {"measurement": "viability", "setting": "[8]; at 0.00488 µM, OCI-P5x cells, without rucaparib", "result": "99.4% (active) and 94.5% (active)"},
      {"measurement": "viability", "setting": "[8]; at 0.0195 µM, OCI-C5x cells, with rucaparib 10 µM, 100% = cells with rucaparib alone", "result": "120% (inactive) and 104% (inactive)"},
      {"measurement": "viability", "setting": "[8]; at 0.0195 µM, OCI-C5x cells, without rucaparib", "result": "112% (inactive) and 98.4% (active)"},
      {"measurement": "viability", "setting": "[8]; at 0.0195 µM, OCI-P5x cells, with rucaparib 20 µM, 100% = cells with rucaparib alone", "result": "94.9% (active) and 104% (inactive)"},
      {"measurement": "viability", "setting": "[8]; at 0.0195 µM, OCI-P5x cells, without rucaparib", "result": "95% (active) and 94.1% (active)"},
      {"measurement": "viability", "setting": "[8]; at 0.0781 µM, OCI-C5x cells, with rucaparib 10 µM, 100% = cells with rucaparib alone", "result": "123% (inactive) and 97.7% (active)"},
      {"measurement": "viability", "setting": "[8]; at 0.0781 µM, OCI-C5x cells, without rucaparib", "result": "115% (inactive) and 101% (inactive)"},
      {"measurement": "viability", "setting": "[8]; at 0.0781 µM, OCI-P5x cells, with rucaparib 20 µM, 100% = cells with rucaparib alone", "result": "95% (active) and 100% (inactive)"},
      {"measurement": "viability", "setting": "[8]; at 0.0781 µM, OCI-P5x cells, without rucaparib", "result": "96.1% (active) and 97.9% (active)"},
      {"measurement": "viability", "setting": "[8]; at 0.313 µM, OCI-C5x cells, with rucaparib 10 µM, 100% = cells with rucaparib alone", "result": "120% (inactive) and 104% (inactive)"},
      {"measurement": "viability", "setting": "[8]; at 0.313 µM, OCI-C5x cells, without rucaparib", "result": "110% (inactive) and 103% (inactive)"},
      {"measurement": "viability", "setting": "[8]; at 0.313 µM, OCI-P5x cells, with rucaparib 20 µM, 100% = cells with rucaparib alone", "result": "100% (inactive) and 103% (inactive)"},
      {"measurement": "viability", "setting": "[8]; at 0.313 µM, OCI-P5x cells, without rucaparib", "result": "96.2% (active) and 101% (inactive)"},
      {"measurement": "viability", "setting": "[8]; at 1.25 µM, OCI-C5x cells, with rucaparib 10 µM, 100% = cells with rucaparib alone", "result": "118% (inactive) and 105% (inactive)"},
      {"measurement": "viability", "setting": "[8]; at 1.25 µM, OCI-C5x cells, without rucaparib", "result": "115% (inactive) and 106% (inactive)"},
      {"measurement": "viability", "setting": "[8]; at 1.25 µM, OCI-P5x cells, with rucaparib 20 µM, 100% = cells with rucaparib alone", "result": "95.6% (active) and 99.9% (active)"},
      {"measurement": "viability", "setting": "[8]; at 1.25 µM, OCI-P5x cells, without rucaparib", "result": "95.1% (active) and 100% (inactive)"},
      {"measurement": "viability", "setting": "[8]; at 5 µM, OCI-C5x cells, with rucaparib 10 µM, 100% = cells with rucaparib alone", "result": "133% (inactive) and 131% (inactive)"},
      {"measurement": "viability", "setting": "[8]; at 5 µM, OCI-C5x cells, without rucaparib", "result": "124% (inactive) and 134% (inactive)"},
      {"measurement": "viability", "setting": "[8]; at 5 µM, OCI-P5x cells, with rucaparib 20 µM, 100% = cells with rucaparib alone", "result": "84.6% (active) and 98.4% (active)"},
      {"measurement": "viability", "setting": "[8]; at 5 µM, OCI-P5x cells, without rucaparib", "result": "89.8% (active) and 103% (inactive)"},
      {"measurement": "remaining NAD", "setting": "[5]", "result": "10 nM (inactive)"},
      {"measurement": "z-score", "setting": "[6]", "result": "-1.09 (inactive) and -0.785 (inactive)"}
    ]},
    {"smiles": "CO[C@@H]1[C@@H](OC(N)=O)[C@@H](O)[C@H](Oc2ccc3c(O)c(NC(=O)c4ccc(O)c(CC=C(C)C)c4)c(=O)oc3c2C)OC1(C)C", "values": [
      {"measurement": "outcome", "setting": "[1]", "result": "inactive"},
      {"measurement": "outcome", "setting": "[2]", "result": "inactive"},
      {"measurement": "outcome", "setting": "[3]", "result": "inactive"},
      {"measurement": "fold change", "setting": "[9]; stronger effect = lower value, cell number ratio, induced over uninduced", "result": "0.761 (inactive)"},
      {"measurement": "fold change", "setting": "[9]; measured here: relative caspase fold change +Dox/-Dox", "result": 1.98},
      {"measurement": "cell count", "setting": "[9]; measured here: total cells with miR-34 induction, stronger effect = lower value", "result": 10300},
      {"measurement": "cell count", "setting": "[9]; measured here: total cells without miR-34 induction", "result": 13600},
      {"measurement": "z-score", "setting": "[4]; [11]", "result": "0.0759 (inactive)"},
      {"measurement": "z-score", "setting": "[4]; [12]", "result": -1.01},
      {"measurement": "remaining NAD", "setting": "[5]", "result": "10 nM (inactive)"},
      {"measurement": "luciferase signal", "setting": "[10]", "result": "44 AU (inactive)"}
    ]}
  ]
}
